The list is a sample of the results.
aSyn UTR act – Activators via SNCA 5'UTR binding, MLPCN | activity score, % (tested at 7.5 µM), hits read low | alpha-synuclein 5'UTR reporter, activators screen | actives 7.1% (n = 300,000); in the data active = activity score below about -60%
The depositor's hits bear a star.

SMILES | aSyn UTR act
O=C(Nc1ccc(N2CCN(Cc3ccccc3)CC2)cc1)c1ccco1 | -86.0*
COc1ccc2cc(C(=O)N3CCC(Cc4ccccc4)CC3)[nH]c2c1 | -76.5*
CCOc1cccc(-c2cc(C(=O)NN)[nH]n2)c1 | -63.6*
CCN(CC)C(=O)c1ccc(COc2ccccc2Cl)cc1 | -112.0*
O=C(COC(=O)c1ccc[nH]c1=O)NCCc1ccc(Cl)cc1Cl | -97.7*
CCn1c(Cn2nnc(-c3ccccc3)n2)nnc1SCC(=O)Nc1ccc(C(C)=O)cc1 | -91.7*
c1ccc(-c2noc(CCC3CCCC3)n2)cc1 | -120.7*
COc1ccc(NC(=S)Nc2ccccn2)cc1 | -168.4*
Cc1sc2c(c1C)C(=O)NC(c1ccccc1F)N2 (stereo unspecified) | -114.7*
CS(=O)(=O)c1nc2c(cc1C#N)CCCC2 | -85.3*
O=C(c1ccccc1)c1ccc(N2CCCC2)cc1 | -108.6*
CSc1nc(-c2ccccc2)cn1-c1ccc(NC(C)=O)cc1 | -105.6*
COCCNC(=O)/C(C#N)=C/c1ccc(OCc2ccc(F)cc2)cc1 | -73.4*
O=C(Cc1ccccc1)NC(=S)Nc1ccc2oc(-c3ccccc3)nc2c1 | -105.7*
O=[N+]([O-])c1cc([N+](=O)[O-])c2c(=Nc3ccccc3)n(-c3ccccc3)n(O)c2c1 | -77.5*
Cc1ccccc1-c1nnc(Cc2ccccc2)o1 | -136.8*
CC(C)(O)C#Cc1ccc(C(=O)NCc2ccccc2F)cc1 | -66.1*
O=C(/C=C/c1ccccc1Cl)NCCc1ccccc1 | -175.9*
C/C(=N\Nc1nc2ccccc2[nH]1)c1ccccn1 | 86.7
Cc1cccc2c1-c1sc(C(=O)Nc3cccnc3)cc1CO2 | -117.8*
COc1ccc(-n2c(C)cc(C(=O)NC3CCCCC3)c2C)cc1 | -156.4*
C/C(=N\Nc1ncnc2sc(C)c(C)c12)c1ccccn1 | 104.9
CC(=O)c1ccc(NC(=O)Nc2ccc3c(c2)nc(C)n3C)cc1 | -147.8*
O=C(Nc1ccc(F)cc1)c1csc(Cc2ccccc2)n1 | -110.1*
CCc1ccc(CCC(=O)Nc2ccc(Cl)cc2)o1 | -66.8*
SMILES | aSyn UTR act
O=C(NC(=S)Nc1ccc(N2CCOCC2)cc1)c1cccs1 | -125.5*
Fc1ccc(-n2ncc3c(SCc4cccnc4)ncnc32)cc1 | -137.5*
CCNC(=O)Nc1nc2ccccc2s1 | -96.8*
CSc1cccc(NC(=O)c2[nH]c(C)c(C(C)=O)c2C)c1 | -138.8*
CC(=O)C1=NOC(CNc2ncc(C(F)(F)F)cc2Cl)C1 (stereo unspecified) | -85.7*
CN(C)S(=O)(=O)c1cccc(NC(=O)/C=C/c2ccccc2[N+](=O)[O-])c1 | -65.4*
Cc1ccccc1NC(=O)c1cc2ccccn2n1 | -108.6*
O=C1C2=C(c3ccccc31)[N+](=O)[C@@H]1CCCC[C@@H]1N2[O-] | -94.3*
O=C(Nc1ncccc1Cl)c1cc2ccccc2o1 | -74.0*
CC(C)CC(NC(=O)CNC(=O)C1O[C@@H]2OC(C)(C)O[C@@H]2[C@H]2OC(C)(C)O[C@@H]12)C(=O)O (stereo partly specified) | -84.4*
O=C(Nc1ccc(Oc2ccc(NC(=O)Nc3ccc([N+](=O)[O-])cc3)cc2)cc1)Nc1ccc([N+](=O)[O-])cc1 | 90.7
C=CCSc1nnc2c(n1)[nH]c1c(C)cccc12 | -157.6*
COc1ccccc1C(=O)O/N=C(\N)c1ccc(Cl)cc1 | -263.7*
COc1cccc(CNc2ccc(F)c(Cl)c2)c1O | -183.8*
NC1=NC(=O)/C(=C\c2cc([N+](=O)[O-])ccc2Cl)S1 | -95.2*
O=C(NCCc1ccccc1)c1ccc(Br)o1 | -93.1*
Nc1ccc2oc(=O)c3ccccc3c2c1 | -174.1*
CCCCN(C)C(=S)Nc1ccc2nc(N3CCN(CC)CC3)cc(C)c2c1 | -70.2*
Cc1cccn2c(=O)c3cc(C(=O)NC4CCCC4)n(C)c3nc12 | -93.5*
COC(=O)c1ccc2c(=O)[nH]c(CSc3nc(C)cs3)nc2c1 | -94.0*
CC(=O)Oc1ccccc1/C=C/c1nc2ccccc2c(=O)o1 | 65.6
CCCNC(=O)c1c(O)c2c([nH]c1=O)CCCC2 | -77.0*
Cc1ccc(Nc2ccc(S(=O)(=O)N3CCOCC3)cc2[N+](=O)[O-])c(C)c1 | -62.1*
O=C(/C=C/c1ccccc1[N+](=O)[O-])Nc1cccnc1 | -122.9*
CS(=O)c1nc(-c2ccc(Br)cc2)cc(-c2ccccc2)c1C#N (stereo unspecified) | 120.1
SMILES | aSyn UTR act
O=C(Nc1ccncc1)c1ccc2c(c1)OCCO2 | -67.8*
NC(=O)c1c(NC(=O)c2ccco2)sc2c1CCC2 | -276.9*
COc1cccc(NC(=O)c2cccc(OC)c2OC)c1 | -168.0*
O=C(Nc1ccc2c(c1)OCO2)c1ccc(Br)s1 | -239.6*
C=CCSc1nc2ccccc2n1C(=O)/C=C/c1ccc(OC)c(OC)c1 | -219.4*
Clc1cccc(CSc2ncn(-c3ccccc3)n2)c1 | -67.1*
COc1cc(C(=O)Nc2ccc3c(c2)nc(C)n3C)cc(OC)c1OC | -92.3*
O=C(CSc1nc2cc(Cl)ccc2s1)c1ccco1 | -209.6*
Cc1cccc2c1-c1sc(C(=O)N3CCCCC3)cc1CO2 | -99.7*
Cc1ccc(NCC(=O)Nc2ccc(Br)cc2)cc1C | -126.0*
C=CCSc1nnc(-c2ccc([N+](=O)[O-])cc2)o1 | -139.9*
CCOc1ccccc1C1CC(=O)Nc2cc3c(cc21)OCCO3 (stereo unspecified) | 91.9
O=C(c1cc2cc([N+](=O)[O-])ccc2s1)N1CCCCC1 | -70.8*
CC(C)c1ccc(/C=N/NC(=O)c2cccc(Cl)c2)cc1 | -238.4*
O=C(Nc1ccc(Br)cc1)Nc1ccccc1F | -232.1*
OC1(c2ccc(Cl)cc2)CCN(Cc2cn[nH]c2-c2ccccc2)CC1 | 69.8
CCOc1ccc(/C(O)=C2/C(=O)C(=O)N(c3nc(C)c(C)s3)C2c2ccco2)cc1 (stereo unspecified) | -84.9*
Oc1ccc(-c2csc(-c3cccnc3)n2)cc1O | -96.1*
O=C(CN1CC(=O)Oc2ccccc21)OCC(=O)c1ccccc1 | -100.1*
COc1ccc(NC(=O)CSc2ccccc2)c([N+](=O)[O-])c1 | -106.1*
CN(C)c1ccc(C2C3CCCc4ccccc4C3=NN2C)cc1 (stereo unspecified) | -134.2*
Cc1sc(=NC(=O)c2ccco2)n(C)c1-c1ccc(F)cc1 | -113.1*
C=CCn1c(=O)c(C(=O)Nc2ccccc2C)c(O)c2ccccc21 | -155.5*
COc1cc(C(=O)Nc2ccc(C(C)=O)cc2)c(Br)c(OC)c1OC | -83.3*
CC(C)C(=O)N1CCN(c2nc3ccc(Cl)cc3s2)CC1 | -139.6*
SMILES | aSyn UTR act
COc1cccc(C(=O)Nc2ccc(NC(C)=O)cn2)c1 | -129.2*
Cc1nc(-c2ccc3c(c2)OCCO3)cs1 | -122.1*
O=C(/C(=C/c1ccc(Cl)cc1)c1nc2ccccc2[nH]1)c1cccs1 | -177.7*
O=c1cc(Cl)[nH]c(=O)n1CCNc1ncc(C(F)(F)F)cc1Cl | -106.2*
COc1ccc(/C=N/NC(=O)c2cccc(NC(=O)c3ccccc3Cl)c2)cc1 | -99.4*
Cc1ccc(C=Nc2ccc(N(C)C)cc2)o1 | -138.8*
Cc1ccc(-c2nc3ccccn3c2NCc2ccc3c(c2)OCO3)cc1 | -163.2*
CCCCCC(=O)N/N=C(\C)c1ccc(N2CCCCC2)cc1 | -65.0*
CCSc1nsc(NC(=O)Nc2cccc(OC)c2)n1 | -140.1*
c1ccc(OCc2nc3ccccc3s2)cc1 | -122.9*
CC1CC1C(=O)Nc1nc2ccc(Cl)cc2s1 (stereo unspecified) | -134.1*
O=C(Nc1scc(-c2ccc(F)cc2)c1C(=O)O)c1ccco1 | -76.7*
COc1cc(OC)cc(C(=O)O/N=C(\N)c2ccccn2)c1 | -129.6*
Clc1ccc(-c2ccc(/C=N/Nc3nncc(-c4ccccc4)n3)o2)cc1 | -75.3*
CCOC(=O)Nc1ccc(Cc2ccncc2)cc1 | -62.8*
N/C(=N\OC(=O)c1cccs1)c1ccccc1 | -250.1*
